This is a sample that favours compounds with a hit; in the whole collection about 0.91% have one here.
BLM helicase inh: Bloom syndrome helicase (human) inhibition; P54132; recombinant BLM DNA unwinding, fluorescence dequenching; Potency, µM (series often up to 56.1 µM), for inactives: at the highest dose activity change, negative = inhibition, most hits filed as inhibitors; hit rate 0.2% among 350,000; AID 2528;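 also: plate controls were vehicle for no effect and no enzyme for full effect; nearly all actives have a fitted effect of over 35% in size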
RECQ1 inh: RECQ1 (human) helicase inhibition | P46063 | RECQ1 DNA unwinding, red fluorescence kinetic read | Potency, µM (top dose mostly 57.3 µM), inactives show at the top dose activity, negative = inhibition, hits mostly inhibitors | hit rate 0.54% among 240,000;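 also: plate controls were vehicle for no effect and no enzyme for full effect; nearly all actives have a fitted effect of over 30% in size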
Target sequence (P46063 whole entry, looked up): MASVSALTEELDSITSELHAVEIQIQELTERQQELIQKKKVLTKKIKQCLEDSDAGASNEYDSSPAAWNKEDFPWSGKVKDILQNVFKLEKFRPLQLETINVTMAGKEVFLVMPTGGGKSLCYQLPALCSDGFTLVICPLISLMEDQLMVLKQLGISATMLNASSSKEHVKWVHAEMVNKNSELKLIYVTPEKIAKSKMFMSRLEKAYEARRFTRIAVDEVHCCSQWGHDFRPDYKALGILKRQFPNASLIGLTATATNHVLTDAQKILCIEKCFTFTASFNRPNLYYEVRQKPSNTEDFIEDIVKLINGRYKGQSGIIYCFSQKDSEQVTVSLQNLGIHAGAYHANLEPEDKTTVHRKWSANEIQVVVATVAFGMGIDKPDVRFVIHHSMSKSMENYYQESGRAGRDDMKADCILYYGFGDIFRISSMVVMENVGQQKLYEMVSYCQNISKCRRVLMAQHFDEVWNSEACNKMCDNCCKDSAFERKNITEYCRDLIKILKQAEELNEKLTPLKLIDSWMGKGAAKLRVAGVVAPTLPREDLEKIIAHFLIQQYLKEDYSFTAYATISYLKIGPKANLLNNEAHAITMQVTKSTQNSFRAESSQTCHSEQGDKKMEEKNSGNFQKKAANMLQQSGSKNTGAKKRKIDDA
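RECQ1T1 50 nM; forked duplex (20 bp + 30-nt ss tails) 200 nM, ATP 2 mM final; pH 8.0, 2 mM MgCl2, 2.5 ug/ml poly(dI-dC); 15 min compound preincubation; discontinuous kinetic read over 2 h at RT.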
APEX1 inh: inhibitors of human APE1 endonuclease | Potency, µM (doses to about 65.8 µM), without a hit: at the highest dose activity change, negative = inhibition, hits mostly inhibitors | recombinant APE1, TAMRA/BHQ-2 abasic DNA cleavage fluorescence | hit rate 0.35% among 350,000 | AID 2517 | P27695;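 also: plate controls were vehicle for no effect and reference inhibitor for full effect; nearly all actives have a fitted effect of over 55% in size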
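Incision of a quenched TAMRA/BHQ-2 THF abasic-site duplex (50 nM) by 0.75 nM APE1, after 15 min compound preincubation, measured as fluorescence increase over three 60 s reads. Values normalized to buffer, DMSO and NSC13755 control wells.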
WRN inhibitor: WRN helicase (human) inhibition; WRN helicase unwinding, fluorescent forked duplex, kinetic; Potency, µM (highest dose often 114 µM), for the others: at the highest dose activity change, negative = inhibition, hits mostly inhibitors; hit rate 0.46% among 360,000; Q14191; also: nearly all actives have a fitted effect of over 55% in size
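Kinetic red-fluorescence monitoring (525/598 nm) tracks WRN helicase activity after 100 nM fluorophore-quencher forked duplex and 2 mM ATP are added to 20 nM enzyme pretreated 15 min at room temperature with compound.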
TexasRed fluor: Texas Red fluorescence interference in TRb-SRC2 counter-screen; TRb/SRC2 Texas Red total fluorescence interference; Potency, µM (series often up to 106 µM), without a hit: at the top dose fluorescence change, negative = quenching; hit rate 0.29% among 280,000; active = well fitted curve in either direction with a large enough effect; inconclusive = small, poorly fitted or top-dose-only effect
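Human TRβ ligand-binding domain (0.6 uM) and Texas Red SRC2 peptide (20 nM) in Tris buffer with 1 uM T3 and 5% DMSO were incubated with pinned compound for 5 hr at ambient temperature. Total fluorescence was computed as S + 2P (555/632 nm).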
TRb-SRC2 inh: disrupts binding of human TR beta to SRC2. TRbeta-SRC2 peptide binding, fluorescence polarization; receptor liganded with 1 µM T3. hit rate 0.065% among 280,000. Potency, µM (series often up to 106 µM), for inactives: at the highest dose activity change, negative = inhibition, most hits filed as inhibitors;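 also: plate controls were bound peptide for no effect and peptide without receptor for full effect; nearly all actives have a fitted effect of over 50% in size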
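Binding of a 20-amino-acid Texas Red SRC2 peptide (20 nM) to TRb ligand-binding domain (0.6 uM) with agonist T3 at 1 uM was followed by fluorescence polarization after a 5 hr room-temperature incubation.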
* hit, by the source's call; i = inactive; ? = inconclusive; nt = not tested or not shown; ! = a repeat was not active; [ ] = remark or other dose. Unless noted, calls follow the shape of the dose curve; as a rule, active = well fitted curve in the direction sought with a large enough effect; inconclusive = small, poorly fitted or top-dose-only effect, or another doubt; inactive = no such curve, though single readings can be large; an effect the other way counts as inactive or inconclusive. Unless noted, % is scaled to controls: 0 for no effect and ±100 for the full control effect; potency is read from the fitted curve at half-maximal effect.

SMILES	BLM helicase inh	RECQ1 inh	APEX1 inh	WRN inhibitor	TexasRed fluor	TRb-SRC2 inh
CCc1ccc(OCC(=O)NCC(c2ccc(Cl)cc2)N2CCOCC2)cc1 (stereo unspecified)	-4.7%	nt	nt	nt	10µM*[quencher]	-21.3%
O=C(CCCN1C(=O)/C(=C/c2ccccc2Cl)SC1=S)NCCCN1CCOCC1	1.0%	nt	-10.1%	89.1µM*	nt	nt
O=C(OC1CCCCC1)c1ccc2c(c1)C1C=CCC1C(C(=O)O)N2 (stereo unspecified)	15.8µM*	7.94µM*	?	nt	?	-5.5%
NS(=O)(=O)c1ccc(N/N=C2/CCCCC2C2CCCCC2)c([N+](=O)[O-])c1 (stereo unspecified)	-15.6%	2µM*	-5.3%	-31.6%	0.0%	-4.9%
O=c1cc(-c2ccc(O)c(O)c2)oc2ccc3ccccc3c12	nt	nt	0.423µM*	-29.7%	nt	nt
CC(OC(=O)CSc1ccc([N+](=O)[O-])cc1)C(=O)NCc1ccccc1 (stereo unspecified)	nt	nt	56.4%	50.1µM*	nt	nt
Cc1ccc(OCC(=O)Nc2cc(C(=O)O)cc(C(=O)O)c2)cc1C	-5.3%	-11.9%	9.2%	79.4µM*	0.4%	6.6%
C=CCn1c(SCC(=O)NC2CCCC2)nnc1-c1cccnc1	-0.9%	nt	10.9%	-2.8%	nt	nt
C/C(=C\C=C(C#N)C#N)c1cc(C#N)c(N)o1	?	14.1µM*	?	89.1µM*	25.6%	?
CC(C)(C)n1ncc2c(=O)n(Cc3ccc(SC(=O)O)cc3Cl)cnc21	nt	nt	17.8%	nt	nt	nt
CCOC(=O)c1ccc2c(c1)C1C=CCC1C(C(=O)OCC)N2 (stereo unspecified)	-23.1%	nt	10.7%	-11.2%[57.1 µM]	nt	nt
CN(C)c1ccc(C=Nc2ccc(N(C)C)cc2)cc1	-12.3%	-7.0%	-4.0%	-7.0%	?	50.1µM*
COC(=O)[C@@H]1C=C[C@H](C)[C@H](CCOc2ccccc2)O1	-0.9%	-1.0%	3.3%	nt	-0.5%	3.4%
Cc1c(CC(=O)NCCc2ccccc2F)c(=O)oc2cc(O)c(Cl)cc12	-0.7%	nt	nt	nt	1.4%	7.0%
COc1ccc(-c2cc(C(F)(F)F)n3nc(C(=O)Nc4cccc(Cl)c4Cl)cc3n2)cc1OC	-4.5%	nt	nt	nt	0.0355µM*[quencher]	-25.2%[53 µM]
COc1ccccc1-c1cncnc1NCCc1cnc[nH]1	-7.9%	i	-1.2%	nt	-27.2%	6.2%
CC(C)C(C)(C#N)NC(=O)CSc1nc2scc(-c3ccco3)c2c(=O)n1-c1ccccc1 (stereo unspecified)	?	20µM*	?	-16.4%	?	?
CNCc1ccccc1Sc1ccc(O)c(O)c1	-1.8%	?	31.6µM*	?	-5.0%	-6.8%
O=S(=O)(Nc1ccc(-c2ccc(N3CCCC3)nn2)cc1)c1cccc(C(F)(F)F)c1	-6.0%	nt	nt	nt	708µM*[quencher]	-8.3%
COc1ccc(OCC(=O)Nc2ccc3c(c2)CCC3)cc1	nt	nt	40.9%	0.5%	nt	nt
CCn1c(SCC(=O)c2ccc(O)c(O)c2)nnc1-c1ccccc1	-14.8%	-22.3%	?	-31.3%	-2.9%	-4.3%
CCC(=O)N1CCc2cc(Br)cc(S(=O)(=O)N3CCCC(C(=O)NCc4ccc(OC)cc4)C3)c21 (stereo unspecified)	-5.0%	nt	nt	nt	-4.0%	-6.5%
CCn1c(C)nc2cc(C(=O)NNC(=S)Nc3ccc(Cl)cc3Cl)ccc21	2.4%	-0.5%	7.9%	3.7%	8.91µM*[quencher]	-20.6%[53 µM]
O=C(Nc1ccccc1)/C(=C\c1cccs1)NC(=O)c1ccccc1	1.9%	-7.3%	-1.4%	2.9%	0.0282µM*[quencher]	-12.9%
Clc1cc(Cl)c(OCC#CI)cc1Cl	1.7%	nt	nt	nt	nt	nt
SMILES	BLM helicase inh	RECQ1 inh	APEX1 inh	WRN inhibitor	TexasRed fluor	TRb-SRC2 inh
CN(C)c1ccc(O)c2c1C[C@H]1C[C@H]3[C@H](N(C)C)C(=O)C(C(N)=O)=C(O)[C@@]3(O)C(=O)C1=C2O	nt	nt	12.6µM*!	nt	nt	nt
O=C(COC(=O)c1ccc([N+](=O)[O-])s1)NCc1ccc(F)cc1	-18.1%	-7.3%	31.6µM*	-4.6%[11.6 µM]	0.7%	-8.1%
C/C=C/c1ccc(OCC(=O)N(C)CC(=O)Nc2ccc(F)cc2)c(OC)c1	nt	nt	9.0%	3.2%	nt	nt
CCN1CCN(C(=O)c2[nH]c3ccc(OC)cc3c2C)CC1	2.8%	nt	-1.8%	2.2%	nt	nt
COc1ccc(C2CCCCCN2C(=O)C2CCN(S(=O)(=O)c3cccc(C(C)=O)c3)CC2)cc1 (stereo unspecified)	nt	nt	nt	2.8%	nt	nt
CCOC(=O)c1c(N)sc(=S)c2c1CCC2	-26.9%	?	35.5µM*	-28.1%	-7.8%	-19.4%
C=CC(=O)Oc1ccc(N2Cc3ccccc3C2=O)cc1	nt	nt	nt	56.2µM*	nt	nt
Cc1ccc(S(=O)(=O)c2c(O)cc(C)c(NS(=O)(=O)c3ccc(Br)cc3)c2C)cc1	-12.1%	nt	nt	nt	1.0%	1.7%
CCN(CC)CCNC(=O)C(=O)NCC(c1cccnc1)N1CCN(c2ccccc2)CC1 (stereo unspecified)	1.9%	nt	nt	nt	89.1µM*[quencher]	-25.5%
Cc1ccc(/C=C2\SC(=S)N(C3CCS(=O)(=O)C3)C2=O)o1 (stereo unspecified)	-5.8%	-5.8%	4.1%	?	-0.1%	0.0%
O=C(Nc1ccccc1F)C1CCCN(S(=O)(=O)c2ccccc2)C1 (stereo unspecified)	-1.5%	i	-2.3%	79.4µM*	-5.2%	-2.9%
Cc1ccc(N=Cc2ccc(N(C)C)cc2)cc1	-4.2%	i	11.6%	-6.5%	2.1%	-14.0%
O=c1c(O)c(-c2ccc(O)c(O)c2)oc2ccccc12	-9.2%	2.24µM*	?	nt	-9.4%	-3.4%
Cc1ccc2cccc(NC(=O)COc3cc(C)c(Cl)c(C)c3)c2n1	-2.5%	nt	nt	nt	3.0%	6.1%
Cc1ccc(-c2csc3nnc(SCC(=O)Nc4nsc(-c5ccccc5)n4)n23)cc1	-9.7%	-13.0%	-1.2%	0.7%	-0.9%	-8.9%
Cc1c([N+](=O)[O-])cc(N2C(=O)C=CC2=O)cc1[N+](=O)[O-]	nt	nt	nt	-12.2%	nt	nt
O=C(Nc1cccc(NC(=O)c2cccs2)c1)c1ccc(Br)o1	-5.2%	nt	-2.6%	-5.6%	nt	nt
NS(=O)(=O)c1ccc(N=C2C(=O)Nc3ccccc32)cc1	-7.3%	-1.7%	7.4%	-6.6%	0.0%	4.8%
